Results filed as inconclusive are left out. Activity calls are given as the source filed them. The call rests on the fitted dose curve; in most records, active means well fitted curve in the direction sought with a large enough effect in the repeat runs; inconclusive means weak or mixed curves; inactive means no such curve, though single readings can be large; an effect the other way counts as inactive or inconclusive.
How the values were obtained:
[1] = qHTS RealTime-Glo MT Cell Viability Assay in HepG2 cells - 32 hour (AID 1224877); further: nearly all actives have a fitted effect of over 55% in size
In short: (§1)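 qHTS, HepG2, 600 cells/well, RealTime-Glo (NanoLuc + prosubstrate) added with cells; 5 h preincubation; DMSO compound addition; 37 C; luminescence at 0/8/16/24/32/40 h.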

[2] = A CellTox Green Cytotoxicity Assay to monitor cytotoxicity in HepG2 cells - 24 hour (AID 1224878); further: nearly all actives have a fitted effect of over 45% in size
In short: (§2)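 Real-time, homogeneous cytotoxicity readout: dead-cell DNA staining by CellTox Green in HepG2 monolayers, fluorescence measured at timed intervals up to 40 h of continuous compound exposure.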

[3] = qHTS RealTime-Glo MT Cell Viability Assay in HEK293 cells - 0 hour (AID 1224880); further: top concentration of the series differs between compounds; nearly all actives have a fitted effect of over 45% in size
In short: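 Nonlytic bioluminescent viability monitoring. HEK293 at 600 cells/well with reagent; 5 h settle; compound transfer by pintool; plates held at 37 C and read at set time points.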

[4] = A CellTox Green Cytotoxicity Assay to monitor cytotoxicity in HEK293 cells - 32 hour (AID 1224881); further: nearly all actives have a fitted effect of over 40% in size
In short: (§3)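 Cytotoxicity was tracked continuously in HEK293 cells by a DNA-binding dye excluded from viable cells. Compounds were transferred in DMSO 5 h after seeding; fluorescence was recorded at intervals up to 40 h.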

[5] = A CellTox Green Cytotoxicity Assay to monitor cytotoxicity in HepG2 cells - 0 hour (AID 1224882); further: nearly all actives have a fitted effect of over 35% in size
In short: as §2

[6] = A CellTox Green Cytotoxicity Assay to monitor cytotoxicity in HepG2 cells - 32 hour (AID 1224883); further: nearly all actives have a fitted effect of over 50% in size
In short: as §2

[7] = A CellTox Green Cytotoxicity Assay to monitor cytotoxicity in HEK293 cells - 8 hour (AID 1224884); further: nearly all actives have a fitted effect of over 35% in size
In short: as §3

[8] = qHTS RealTime-Glo MT Cell Viability Assay in HepG2 cells - 16 hour (AID 1224885); further: nearly all actives have a fitted effect of over 50% in size
In short: as §1

[9] = qHTS RealTime-Glo MT Cell Viability Assay in HEK293 cells - 24 hour (AID 1224886); further: top concentration of the series differs between compounds; nearly all actives have a fitted effect of over 50% in size
In short: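 Assay medium contained NanoLuc luciferase plus cell-permeant prosubstrate, added with HEK293 cells at 600 cells/well. After 5 h at 37 C/5% CO2 compounds were added; plates stayed at 37 C for 40 h with serial luminescence reads.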

[10] = A CellTox Green Cytotoxicity Assay to monitor cytotoxicity in HepG2 cells - 40 hour (AID 1224879); further: nearly all actives have a fitted effect of over 40% in size
In short: as §2
On the % scale 0 is the no-effect control and ±100 the full control effect.

CC(=O)C1C(=O)C=C(C)OC1=O (stereo not drawn)
inactive: outcome [1] | Potency [2] | Potency [3] | Potency [4] | Potency [5] | Potency [6] | Potency [7] | outcome [8] | Potency [9]

Cc1c(N)cccc1Cl
inactive: outcome [1] | Potency [10] | Potency [3] | Potency [4] | Potency [5] | Potency [6] | Potency [7] | outcome [8] | Potency [9]

CCCCCCCCCCOC(C)=O
inactive: outcome [1] | Potency [2] | Potency [4] | Potency [5] | Potency [6] | Potency [7] | outcome [8] | Potency [9]

CC(S)C(C)S (stereo not drawn)
inactive: outcome [1] | Potency [2] | Potency [3] | Potency [4] | Potency [5] | Potency [6] | Potency [7] | outcome [8] | Potency [9]

Cc1ccc(C(=O)O)cc1[N+](=O)[O-]
inactive: outcome [1] | Potency [2] | Potency [3] | Potency [4] | Potency [5] | Potency [6] | Potency [7] | outcome [8] | Potency [9]

CCCCOC(=O)C(C)O (stereo not drawn)
inactive: outcome [1] | Potency [10] | Potency [3] | Potency [4] | Potency [5] | Potency [6] | Potency [7] | outcome [8] | Potency [9]

Cn1c(=O)c2[nH]c(Br)nc2n(C)c1=O
inactive: outcome [1] | Potency [2] | Potency [3] | Potency [4] | Potency [5] | Potency [6] | Potency [7] | outcome [8] | Potency [9]

Cc1cccc(Cl)c1
inactive: outcome [1] | Potency [2] | Potency [10] | Potency [3] | Potency [6] | Potency [7] | outcome [8] | Potency [9]

CN(C)CCN(C)CCO
inactive: outcome [1] | Potency [2] | Potency [3] | Potency [4] | Potency [5] | Potency [6] | Potency [7] | outcome [8] | Potency [9]

C=CCSSCCC
inactive: outcome [1] | Potency [10] | Potency [3] | Potency [4] | Potency [5] | Potency [6] | Potency [7] | outcome [8]

CC(C)OC(=O)CCC(=O)OC(C)C
inactive: outcome [1] | Potency [2] | Potency [3] | Potency [4] | Potency [5] | Potency [6] | Potency [7] | outcome [8] | Potency [9]

CO/N=C(/C(=O)N[C@@H]1C(=O)N2C(C(=O)[O-])=C(C[n+]3ccn4ncccc43)CS[C@H]12)c1nsc(N)n1
inactive: outcome [1] | Potency [2] | Potency [10] | Potency [3] | Potency [6] | Potency [7] | outcome [8] | Potency [9]

COC(=O)c1cccc(Cl)c1
inactive: outcome [1] | Potency [10] | Potency [3] | Potency [4] | Potency [5] | Potency [6] | Potency [7] | outcome [8] | Potency [9]

COC(=O)CCCCC(=O)O
inactive: outcome [1] | Potency [2] | Potency [3] | Potency [5] | Potency [7] | outcome [8] | Potency [9]

O=Cc1ccccc1Cl
inactive: outcome [1] | Potency [2] | Potency [10] | Potency [3] | Potency [5] | Potency [6] | outcome [8] | Potency [9]

CC1CCc2c(N3CCC(O)CC3)c(F)cc3c(=O)c(C(=O)O)cn1c23 (stereo not drawn)
inactive: outcome [1] | Potency [10] | Potency [3] | Potency [4] | Potency [5] | Potency [6] | Potency [7] | outcome [8] | Potency [9]

C/C=C(\C)C(=O)OCCc1ccccc1
inactive: outcome [1] | Potency [2] | Potency [10] | Potency [3] | Potency [5] | Potency [6] | outcome [8] | Potency [9]

O=C1NC(c2ccccc2)(c2ccccc2)C(=O)N1COP(=O)(O)O
inactive: outcome [1] | Potency [2] | Potency [3] | Potency [4] | Potency [5] | Potency [6] | Potency [7] | outcome [8] | Potency [9]

Cc1ccc2c(c1)C(=O)c1ccccc1C2=O
inactive: outcome [1] | Potency [2] | Potency [3] | Potency [4] | Potency [6] | Potency [7] | outcome [8] | Potency [9]

CC(C)(C)NC[C@H](O)COc1cccc2c1CCCC2=O
inactive: outcome [1] | Potency [2] | Potency [3] | Potency [4] | Potency [6] | outcome [8] | Potency [9]

CC1(C)Cc2cccc(N)c2O1
inactive: outcome [1] | Potency [2] | Potency [3] | Potency [4] | Potency [5] | Potency [6] | Potency [7] | outcome [8] | Potency [9]

O=S(=O)(O)c1ccc2c(N=Nc3ccc(S(=O)(=O)O)c4ccccc34)c(O)c(S(=O)(=O)O)cc2c1
inactive: activity change, negative = cytotoxic [1] -3.7% [at 6.97 µM] | cytotoxicity [2] -12.7% [at 6.97 µM] | activity change, negative = cytotoxicity [3] 7.55% [at 6.97 µM] | cytotoxicity increase [4] 8.52% [at 6.97 µM] | cytotoxicity increase [6] -12.7% [at 6.97 µM] | cytotoxicity increase [7] 7.19% [at 6.97 µM] | activity change, negative = cytotoxic [8] 0.447% [at 6.97 µM] | activity change, negative = cytotoxicity [9] 5.55% [at 6.97 µM]

CCCC(=O)Nc1ccc(OCC(O)CNC(C)C)c(C(C)=O)c1 (stereo not drawn)
inactive: outcome [1] | Potency [2] | Potency [3] | Potency [5] | Potency [6] | Potency [7] | outcome [8] | Potency [9]

CCNC(=O)NCc1cccc(Cl)c1
inactive: outcome [1] | Potency [2] | Potency [3] | Potency [4] | Potency [5] | Potency [6] | Potency [7] | outcome [8] | Potency [9]
